The panel holds about 83,000 compounds, 20% with a hit somewhere; the sample as a whole holds those more often.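 In brief: 96-well plates, 48 h treatment, single concentration, percent growth endpoint.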 Unmarked numbers belong to inactive results. Active and inactive are the calls of the source. How the source made its calls: active means growth percent below 10; inactive means the rest.
How the values were obtained:
Assay in all cases: NCI-60 one-dose screen, 48 h (100 = growth as untreated, 0 = no growth, -100 = all killed)
Conditions in all cases: 10 µM unless noted
HCT-15 colon = test system: HCT-15 colon
HT29 colon = test system: HT29 colon
SNB-75 CNS = test system: SNB-75 CNS
SNB-19 CNS = test system: SNB-19 CNS
U251 CNS = test system: U251 CNS
PC-3 prostate = test system: PC-3 prostate
SK-MEL-5 melanoma = test system: SK-MEL-5 melanoma
UACC-62 melanoma = test system: UACC-62 melanoma
LOX IMVI melanoma = test system: LOX IMVI melanoma
SK-MEL-28 melanoma = test system: SK-MEL-28 melanoma
SK-MEL-2 melanoma = test system: SK-MEL-2 melanoma
EKVX NSCLC = test system: EKVX NSCLC
SN12C renal = test system: SN12C renal
UO-31 renal = test system: UO-31 renal
TK-10 renal = test system: TK-10 renal
ACHN renal = test system: ACHN renal
CAKI-1 renal = test system: CAKI-1 renal
A498 renal = test system: A498 renal
CCRF-CEM leukemia = test system: CCRF-CEM leukemia
MOLT-4 leukemia = test system: MOLT-4 leukemia

SMILES	growth (HCT-15 colon)	growth (HT29 colon)	growth (SNB-75 CNS)	growth (SNB-19 CNS)	growth (U251 CNS)	growth (PC-3 prostate)	growth (SK-MEL-5 melanoma)	growth (UACC-62 melanoma)	growth (LOX IMVI melanoma)	growth (SK-MEL-28 melanoma)	growth (SK-MEL-2 melanoma)	growth (EKVX NSCLC)	growth (SN12C renal)	growth (UO-31 renal)	growth (TK-10 renal)	growth (ACHN renal)	growth (CAKI-1 renal)	growth (A498 renal)	growth (CCRF-CEM leukemia)	growth (MOLT-4 leukemia)
O=Nc1c2cccnc2n2nnc3ccc(Cl)cc3c12	24.5%	8.1% (active)	63.4%	89.8%	50.6%	-26.9% (active)	96.2%	73.5%	26.6%	28.3%	57.1%	77.4%	56.5%	-37.4% (active)	16.5%	-49.8% (active)	5.93% (active)	88.3%	-60.5% (active)	-54.3% (active)
O=c1ccn(C2CC=C(CO)O2)c(=O)[nH]1 (stereo not given)	105%	111%	108%	108%	102%	85.9%	90%	91.7%	94%	106%	105%	105%	92.1%	110%	100%	109%	63.1%	101%	–	101%
Cn1cnc([N+](=O)[O-])c1Sc1nc(N)nc2nc[nH]c12	50.3%	47.2%	31.3%	101%	63.6%	56.2%	79.3%	7.35% (active)	6.74% (active)	84.4%	17.8%	27.9%	43.6%	16.9%	38.5%	72.7%	38.4%	43.6%	13.5%	11.3%
Cc1ccc2nc(SCC(=O)Nc3ccc(-c4nc5ccccc5s4)c(Cl)c3)[nH]c2c1	101%	106%	94.6%	102%	105%	107%	102%	90.3%	107%	118%	105%	119%	107%	95%	109%	106%	105%	105%	103%	99.8%
COC(=O)N/N=C/c1coc2ccc(Cl)cc2c1=O	97%	95.4%	80.5%	98.4%	96.7%	74%	106%	93.9%	86.7%	100%	68.5%	85.4%	88.1%	84.1%	120%	91.6%	81.8%	111%	90.7%	84.2%
O=C(CC(C(=O)c1ccccc1)N1CCN(Cc2ccccc2)CC1)c1ccccc1 (stereo not given)	57%	54.7%	91.7%	99.4%	74.9%	93.8%	103%	101%	73.4%	112%	104%	120%	99.3%	80%	96.6%	41.8%	73.5%	74.6%	8.48% (active)	49.5%
CN(C)CCC(=O)Nc1ccc(-n2cc(-c3cccc(NC(=S)Nc4cccc(-c5cn(-c6ccc(NC(=O)CCN(C)C)cc6)nn5)c4)c3)nn2)cc1	92.5%	28.4%	119%	106%	70.9%	89%	97.2%	114%	19.3%	133%	91.6%	101%	91.4%	135%	142%	117%	130%	108%	48.4%	47.2%
O=C(O)c1ccc2cccnc2c1O	7.1% (active)	10.9%	23%	12.7%	8.23% (active)	1.21% (active)	0.767% (active)	0.979% (active)	3.31% (active)	44.6%	4.77% (active)	18.8%	7.06% (active)	-5.79% (active)	13.2%	7.69% (active)	4.24% (active)	13.6%	10.3%	11.2%
C=CCNC(=O)/C(=C/c1cccc([N+](=O)[O-])c1)NC(=O)c1ccccc1	87.5%	113%	87.5%	91.2%	96.8%	94.7%	97.9%	95.3%	93.4%	119%	18.9%	108%	103%	90%	101%	94%	90.6%	130%	90.6%	101%
CN(C)c1ncnc2c1ncn2C1CCCCO1 (stereo not given)	100%	109%	86.4%	97.1%	108%	91.3%	107%	84.5%	101%	97.6%	102%	102%	93.8%	73.2%	101%	104%	102%	–	94.9%	–
CCOC(=O)c1sc(NC(=O)COc2cccc(/C=C3\CCc4cc(OC)ccc4C3=O)c2)nc1C	56.5%	39.6%	99.3%	58.4%	41.1%	48.9%	44.1%	60.8%	48.8%	103%	42.6%	82.9%	48.9%	14%	89.3%	85.7%	60.2%	85.8%	-17.2% (active)	7.22% (active)
O=C1/C(=C\c2coc3ccccc3c2=O)c2ccccc2N1c1c(Cl)cccc1Cl	24.7%	47.6%	62.7%	62.6%	36%	31.8%	20.3%	36.6%	37.1%	47.3%	85.7%	33.1%	59.5%	42.6%	–	54.6%	-7.88% (active)	12.6%	21.1%	19%
CCSc1nc(-c2ccco2)n2nc(-c3ccco3)cc2n1	78.1%	99.4%	83.2%	113%	96.8%	95.7%	78.3%	89.8%	88.3%	120%	129%	76.1%	95.8%	72.4%	–	88.8%	84.3%	91.7%	86.7%	118%
